Laboratory results: PubChem BioAssay (NCATS)
Inconclusive results are not listed. Entries that show only a call come without a potency. Active and inactive are the calls of the source. Calls follow the shape of the dose curve; as a rule, active = well fitted inhibition curve with a large enough effect; inconclusive = small, poorly fitted or top-dose-only effect; inactive = flat fitted curve, though single readings scatter.

system: Zika virus NS2B-NS3 protease; experiment: Primary screen GU AMC qHTS for Zika virus inhibitors (AID 1347154); details: Zika NS2B-NS3 unlinked protease, AMC fluorogenic substrate; series mostly up to 54.1 µM; also: nearly all actives have a fitted effect of over 70% in size
Summary of the method: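 Unlinked Zika NS2B hydrophilic domain–NS3 protease complex at 25 nM in 10 mM Tris-HCl pH 8.0, 0.01% Tween 20, with an AMC peptide substrate. Fluorescence change (340/450 nm) over 15 min at room temperature, normalized to controls, fitted to 4-parameter Hill.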

Q: For `C=CCc1ccc(O)c(OC)c1`, which Potency is on record?
A: The Potency was “inactive”.

Q: Which Potency does the source give for `CC[C@@H](CO)NCCN[C@@H](CC)CO` here?
A: Its Potency is “inactive”.

Q: How did the Potency turn out when `C[C@H]1C[C@H]2[C@@H]3CCC4=CC(=O)C=C[C@]4(C)[C@@]3(Cl)[C@@H](O)C[C@]2(C)[C@@]1(O)C(=O)CO` was run?
A: The Potency was “inactive”.

Q: `Nc1ccc(C(=O)Nc2ccccc2N)cc1` was tested. Which Potency did it give?
A: Its Potency is “inactive”.

Q: With `CCOC(=O)/C=C(C)/C=C/C=C(C)/C=C/c1c(C)cc(OC)c(C)c1C` as the compound, how does the Potency read?
A: The Potency was “inactive”.

Q: Which Potency does the source give for `CC(C)N=C(N)/N=C(\N)Nc1ccc(Cl)cc1` here?
A: Its Potency is “inactive”.

Q: For `NC(=O)CC[C@@H]1NC(=O)[C@H](Cc2ccccc2)NC(=O)[C@H](Cc2ccc(O)cc2)NC(=O)CCSSC[C@@H](C(=O)N2CCC[C@H]2C(=O)N[C@@H](CCCN=C(N)N)C(=O)NCC(N)=O)NC(=O)[C@H](CC(N)=O)NC1=O`, which Potency is on record?
A: The Potency was “inactive”.

Q: `CC(Cc1cccc(C(F)(F)F)c1)NCCOC(=O)c1ccccc1` (configuration not stated) was tested. Which Potency did it give?
A: The Potency was “inactive”.

Q: For `CC(=O)OCC(=O)[C@@]12OC(C)(C)O[C@@H]1C[C@H]1[C@@H]3C[C@H](F)C4=CC(=O)C=C[C@]4(C)[C@@]3(F)[C@@H](O)C[C@@]12C`, which Potency is on record?
A: The Potency was “inactive”.

Q: How did the Potency turn out when `CC(=O)CC(c1ccc([N+](=O)[O-])cc1)c1c(O)c2ccccc2oc1=O` (configuration not stated) was run?
A: The Potency was “inactive”.

Q: With `O=C(COc1ccc(Cl)cc1)N1CCN(Cc2ccc3c(c2)OCO3)CC1` as the compound, how does the Potency read?
A: Its Potency is “inactive”.

Q: `CC(O)(P(=O)(O)O)P(=O)(O)O` was tested. Which Potency did it give?
A: The Potency was “inactive”.

Q: `CC(=O)N(O)CCCCCNC(=O)CCC(=O)N(O)CCCCCNC(=O)CCC(=O)N(O)CCCCCN` was tested. Which Potency did it give?
A: Its Potency is “inactive”.

Q: With `OCc1ccccc1O` as the compound, how does the Potency read?
A: Its Potency is “inactive”.

Q: Which Potency does the source give for `CCN(CC)CCNC(=O)COc1ccc(Cl)cc1` here?
A: The Potency was “inactive”.

Q: `CC1(C)OC[C@@H](COC(=O)CCc2ccc(OC[C@@H](O)CNCCNC(=O)N3CCOCC3)cc2)O1` was tested. Which Potency did it give?
A: The Potency was “inactive”.

Q: `CC(=O)[C@H]1CC[C@H]2[C@@H]3C[C@H](C)C4=CC(=O)CC[C@]4(C)[C@H]3[C@@H](O)C[C@]12C` was tested. Which Potency did it give?
A: Its Potency is “inactive”.

Q: How did the Potency turn out when `CCCCCCc1ccc(O)cc1O` was run?
A: Its Potency is “inactive”.

Q: With `OC[C@@H](O)[C@@H](O[C@@H]1O[C@H](CO)[C@H](O)[C@H](O)[C@H]1O)[C@H](O)[C@@H](O)CO` as the compound, how does the Potency read?
A: Its Potency is “inactive”.

Q: How did the Potency turn out when `C[C@]12CC[C@@H]3c4ccc(O)cc4CC[C@H]3[C@@H]1C[C@@H](O)[C@@H]2O` was run?
A: Its Potency is “inactive”.

Q: `CCCCC1=NC2(CCCC2)C(=O)N1Cc1ccc(-c2ccccc2-c2nn[nH]n2)cc1` was tested. Which Potency did it give?
A: Its Potency is “inactive”.

Q: For `c1ccc(CNCCNCc2ccccc2)cc1`, which Potency is on record?
A: The Potency was “inactive”.
